Out of some 200,000 compounds screened, about 50 (0.03%) were called active. This is one part of a sample in which actives are shown more often than they occur. The rule behind the calls is not given here. Results with a measured potency or affinity are listed apart.
These molecules were tested against Alkaline phosphatase, tissue-nonspecific isozyme (Homo sapiens) (UniProt P05186) (assay: stimulation of alkaline phosphatase TNAP activity – biochemical, luminescent, no phosphate acceptor, uHTS, primary screen (AID 1001)). Conditions: purified TNAP, luminescent activation assay, at 20 µM, stronger effect = higher value.
Alkaline phosphatase, tissue-nonspecific isozyme (Homo sapiens), sequence (P05186 whole entry, looked up): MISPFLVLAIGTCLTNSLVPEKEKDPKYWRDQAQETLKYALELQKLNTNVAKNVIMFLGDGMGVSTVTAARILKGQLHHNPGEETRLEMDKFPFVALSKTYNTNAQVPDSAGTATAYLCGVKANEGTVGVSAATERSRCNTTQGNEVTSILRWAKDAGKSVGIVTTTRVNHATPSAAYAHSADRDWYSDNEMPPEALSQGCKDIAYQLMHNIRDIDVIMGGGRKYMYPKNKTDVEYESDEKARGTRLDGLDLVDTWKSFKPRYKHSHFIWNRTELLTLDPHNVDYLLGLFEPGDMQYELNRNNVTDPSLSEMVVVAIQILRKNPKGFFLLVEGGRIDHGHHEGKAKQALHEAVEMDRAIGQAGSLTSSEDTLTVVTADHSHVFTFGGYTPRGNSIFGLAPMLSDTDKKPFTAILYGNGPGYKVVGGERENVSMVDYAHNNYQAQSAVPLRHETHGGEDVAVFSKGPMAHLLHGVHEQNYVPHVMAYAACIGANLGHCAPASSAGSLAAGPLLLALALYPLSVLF

| Structure (SMILES) | activation fold |
| --- | --- |
| Cc1ccc(C)c(NC(=O)CS(=O)(=O)c2c[nH]c3ccccc23)c1 | 1 (inactive) |
| CCCCNC(=O)CCC(=O)NNc1nc2ccccc2c2nc(-c3ccccc3)nn12 | 1.6 (inactive) |
| CCN(CC)c1ccc(C=Nc2ccc(C)cc2)c(O)c1 | 0.9 (inactive) |
| Cc1c2cc(O)c(=O)cc-2oc2cc(O)c(O)cc12 | 0.4 (inactive) |
| COc1nc(-c2cnccn2)sc1C | 1.1 (inactive) |
| Cc1cc(C)c(-c2csc(NC(=O)C3=NN(c4ccccc4)C(=O)CC3)n2)c(C)c1 | 0.9 (inactive) |
| CCC(C)NC(=O)CSC1=Nc2ccccc2C2=NC(c3ccccc3)C(=O)N12 (configuration not stated) | 1 (inactive) |
| O=c1[nH]c(NCCO)nc2c1C1(CCCCC1)Cc1ccccc1-2 | 1 (inactive) |
| O=C(O)c1ccc(CNC(=O)c2ccc(C(F)(F)F)cc2)cc1 | 1 (inactive) |
| COC(=O)c1ccc2nc(Nc3nc4ccc(F)cc4s3)sc2c1 | 1.2 (inactive) |
| CNC(=O)N(O)C1N(C)C(=O)N(Cc2ccccc2)C1(C)C (configuration not stated) | 1.1 (inactive) |
| CCOc1ccccc1-c1c2cc(O)c(=O)cc-2oc2cc(O)c(O)cc12 | 0.6 (inactive) |
| Cc1sc(NC(=O)CSc2nnc(COc3ccc(Cl)cc3)n2C)c(C#N)c1C | 1.1 (inactive) |
| Cc1cccc(C)c1NC(=O)C1(N(Cc2ccco2)C(=O)c2ccccn2)CCCC1 | 1 (inactive) |
| COc1ccc(-n2cc(CNCCc3cscn3)c(-c3ccccc3Cl)n2)cc1 | 1.1 (inactive) |
| CC(=O)OCCCN1C(=O)c2ccc(Br)cc2C1=O | 1 (inactive) |
| S=C(NCCCn1ccnc1)Nc1ccc(Cl)cc1Cl | 1 (inactive) |
| O=C(CCC(=O)NNc1nc2ccccc2c2nc(-c3ccccc3)nn12)NCCCN1CCCC1=O | 1.1 (inactive) |
| COc1ccc(OC)c(-c2c3cc(O)c(=O)cc-3oc3cc(O)c(O)cc23)c1 | 3.9 (active) |
| COc1ccc(CN2CCNC(=O)C2CC(=O)NCc2ccc(C)s2)c(OC)c1 (configuration not stated) | 1.1 (inactive) |
| COc1cccc(C(=O)NNC(=O)c2ccccc2-n2cccc2)c1 | 1.3 (inactive) |
| CC(C)c1[nH]nc2c1C1(CCN(Cc3ccccc3)CC1)C(C#N)=C(N)O2 | 0.9 (inactive) |
| COc1ccc2nc(Nc3nc(CSc4nc5ccccc5[nH]4)cc(=O)[nH]3)nc(C)c2c1 | 2.4 (inactive) |
| O=C(CCC(=O)Nc1ccc(Cl)cc1Cl)NNC(=O)Nc1ccccc1 | 1.3 (inactive) |
| CCCCCC(=O)NNC(=O)c1ccc(F)cc1 | 1 (inactive) |
| CCN1/C(=C/C=C/C=C/c2sc3ccccc3[n+]2CC)Sc2ccccc21 | 53.2 (active) |

| Structure (SMILES) | activation fold |
| --- | --- |
| CCC(=O)Nc1ccc(/C(C)=N\NC(=O)c2ccc(C)s2)cc1 | 1 (inactive) |
| COc1ccc(N/C=C\C(=O)c2ccc(Br)cc2)cc1OC | 1.1 (inactive) |
| O=C1c2ccc(Br)cc2C(=O)N1c1ccc(Cc2ccncc2)cc1 | 1.1 (inactive) |
| O=C(CSc1nnc(-c2ccccc2)n1-c1ccc(Cl)cc1)N/N=C/c1ccco1 | 1 (inactive) |
| Cc1c(-n2cccc2C=O)cccc1[N+](=O)[O-] | 1.6 (inactive) |
| CC(C)CC(CC(C)C)=NNC(=O)c1ccc2c(c1)OCO2 | 1.1 (inactive) |
| Cc1ccc(CNC(=O)C2(NC(=O)Nc3ccc(C)cc3)CCCCC2)cc1 | 1.2 (inactive) |
| COc1ccc2nc(C)cc(SCC(=O)NNC(=O)COc3ccc(C)cc3)c2c1 | 1.1 (inactive) |
| Cc1nn(C)cc1/C=C/C(=O)c1ccccc1 | 1.1 (inactive) |
| Clc1ccc(-c2nc3ccccn3c2CN2CCCCC2)cc1 | 1.1 (inactive) |
| Cc1coc(C)c1C(=O)CC1(O)C(=O)N(CCc2ccccc2)c2ccccc21 (configuration not stated) | 1.1 (inactive) |
| CC(/C=N/NC(=O)Cc1cccs1)=C\c1ccccc1 | 1 (inactive) |
| Cn1cc(Cl)c(C(=O)NC2CCCC2)n1 | 1.1 (inactive) |
| O=C(CCN1C(=O)/C(=C/c2ccccc2)SC1=S)NNC(=O)c1cccnc1 | 1.6 (inactive) |
| CC(C)C(OC(=O)C1=Cc2ccccc2OC1)C(=O)NC1CCCC1 (configuration not stated) | 1.2 (inactive) |
| CCn1cc(S(=O)(=O)CC(=O)Nc2ccc3c(c2)OCCO3)c2ccccc21 | 1.1 (inactive) |
| O=C(O)/C=C/C(=O)N1CCN(S(=O)(=O)c2cccc(C(F)(F)F)c2)CC1 | 1.1 (inactive) |
| CCCCN1CNC(=S)N(Cc2ccccc2)C1 | 0.9 (inactive) |
| Cn1cccc1C(=O)C(=O)Nc1ccccc1C(F)(F)F | 1.2 (inactive) |
| CCCCOC(=O)c1ccc(NC(=O)CSCc2n[nH]c(=O)[nH]2)cc1 | 1.4 (inactive) |
| CNC(=S)NC1CC2CCCC(C1)N2Cc1ccc(C)cc1 (configuration not stated) | 1.1 (inactive) |
| Cc1cc([N+](=O)[O-])nn1CC(=O)Nc1ccc(F)cc1 | 1.1 (inactive) |
| CC(=O)NNc1ncnc2c1cnn2-c1ccc(C)c(Cl)c1 | 2.2 (inactive) |
| COc1ccc(C(=O)N/C(=C\c2ccccc2)C(=O)NC(CC(C)C)C(=O)O)cc1 (configuration not stated) | 1.1 (inactive) |
| CN1CCN(C(c2ccccn2)c2cc(Cl)c3cccnc3c2O)CC1 (configuration not stated) | 2.5 (inactive) |
| Cn1ncc2c(NNC(=O)c3ccc(Cl)cc3Cl)ncnc21 | 2.4 (inactive) |

| Structure (SMILES) | activation fold |
| --- | --- |
| CC(=O)c1sc(NC(=O)C(C)(C)C)nc1C | 1.1 (inactive) |
| Cc1ccc(NC(=O)c2cccc(S(C)(=O)=O)c2)cc1 | 1.1 (inactive) |
| OC(Cn1ccnc1)c1ccc(Cl)cc1Cl (configuration not stated) | 1 (inactive) |
| Clc1ccc(SCCn2ccnc2)cc1 | 1.1 (inactive) |
| COC(=O)c1sccc1NC(=O)Cn1nnc(-c2ccc(C)cc2)n1 | 1 (inactive) |
| Cc1cccc(-c2nsc(SCC(=O)N3CCCC3)n2)c1 | 1.1 (inactive) |
| Cc1sc2nc(-c3ccccn3)[nH]c(=O)c2c1-c1ccccc1 | 1.4 (inactive) |
| Cn1nc(CC(=O)NC2CCCCC2)c2ccccc2c1=O | 1.1 (inactive) |
| Cc1ccc2nc(-c3ccccc3)c(CN3CCN(c4ccccc4F)CC3)n2c1 | 1.1 (inactive) |
| Cc1cc2cc3c(cc2nc1SCC(=O)O)CCC3 | 1 (inactive) |
| CC(C)(C)c1ccc(C(=O)NNC(=O)c2ccc(Cl)cc2)cc1 | 1.9 (inactive) |
| CCOc1cc(-n2cnnn2)c(OCC)cc1NC(=O)c1cnccn1 | 1.1 (inactive) |
| COCc1nnc(NC(=O)c2ccc(OC)cc2OC)s1 | 1.1 (inactive) |
| CCN1/C(=C/C(C)=C/c2sc3ccccc3[n+]2CC)Sc2ccccc21 | 0.4 (inactive) |
| COc1ccc(/C=C2\SC(=O)N(CC(=O)NNC(=O)c3ccccc3O)C2=O)cc1OC | 2.4 (inactive) |
| c1ccc2c(c1)Nc1nccnc1S2 | 1 (inactive) |
| COc1ccc(/C=C2/SC(=O)N(CC(=O)NCCC(C)C)C2=O)cc1OC | 1.1 (inactive) |
| CCc1ccc(CNC(=O)Cn2nc(-c3ccccc3)ccc2=O)cc1 | 1 (inactive) |
| Cc1ccc(NC(=O)NC2(C(=O)NCc3ccccc3)CCCCC2)cc1 | 1.1 (inactive) |
| COc1ccc(C(CNC(=O)CN2C(=O)NC3(CC(C)CC(C)(C)C3)C2=O)N2CCOCC2)cc1 (configuration not stated) | 1.2 (inactive) |
| COCCNC(=S)N/N=C(\C)c1ccccc1OC | 1.1 (inactive) |
| Cn1c(C(=O)NCC2CCCO2)cc2c(=O)n(C)c3ccccc3c21 (configuration not stated) | 1.1 (inactive) |
| COC(=O)Cn1c(CN2CCC(Cc3ccccc3)CC2)nc2c1c(=O)n(C)c(=O)n2C | 1.1 (inactive) |
| CCn1c(CNc2ccc(C(=O)O)cc2)nc2ccccc21 | 1.1 (inactive) |
| COc1ccc(Cl)cc1NC(=O)CN1CCC(n2nnc3cc(F)ccc32)CC1 | 1.5 (inactive) |
| COC(=O)C1=C(C)N=C2SC(C#N)=C(N)N2C1c1ccc(OC)cc1 (configuration not stated) | 1 (inactive) |

| Structure (SMILES) | activation fold |
| --- | --- |
| O=C1N(CCCCN2C(=O)C3(OCCO3)c3ccccc32)c2ccccc2C12OCCO2 | 1.2 (inactive) |
| CCCC(Oc1ccc(Br)cc1)c1nc2c3cc(OC)c(OC)cc3nc(=S)n2[nH]1 (configuration not stated) | 1.2 (inactive) |
| Cc1c(C(=O)Oc2cc(N)n(S(C)(=O)=O)n2)cccc1[N+](=O)[O-] | 1 (inactive) |
| COc1ccc(C)cc1-n1[nH]nnc1=S | 1 (inactive) |
| CCOc1ccccc1NC(=O)NC1CC2CCCC(C1)N2Cc1nnnn1CCc1ccccc1 (configuration not stated) | 1.4 (inactive) |
| Cc1cc2oc(=O)cc(CN3CCN(Cc4ccccc4)CC3)c2cc1Cl | 1 (inactive) |
| CN(C)CCNC(=O)c1ccc(-c2nn(C)c(=O)c3ccccc23)cc1 | 1.1 (inactive) |
| COCCCNC(=O)CCC(=O)NNc1nc2ccccc2c2nc(-c3ccccc3)nn12 | 2.3 (inactive) |
| CSC1=C(C#N)C2(CCCC2)C(C#N)=C(N)N1 | 1.1 (inactive) |
| O=C(Nc1cccc2ccccc12)c1ccc([N+](=O)[O-])s1 | 1 (inactive) |
| O=C(CCN1C(=O)/C(=C\c2ccccc2)SC1=S)NNC(=O)c1cccnc1 | 1.6 (inactive) |
| Cc1nc(N2CCN(C(c3ccccc3)c3ccccc3)CC2)nc2c1C(=O)CCC2 | 1.1 (inactive) |
| O=C(NNc1ccccn1)C(=O)NNS(=O)(=O)c1ccc(F)cc1 | 2.7 (inactive) |
| OCCNc1ncnc2c1c(-c1ccccc1)c(-c1ccccc1)n2Cc1ccco1 | 1.1 (inactive) |
| CC(C)CNC(=O)C(=O)NNC(=O)c1ccco1 | 1.1 (inactive) |
| COc1ccc(Cl)cc1NC(=O)CN1CCC(n2nnc3ccccc32)CC1 | 1.1 (inactive) |
| Cc1cccc(NCc2nc(-c3ccccc3)no2)c1 | 1.1 (inactive) |
| COC(=O)c1cc(O)c(O)c(O)c1 | 1 (inactive) |
| CC(C)N1CC(O)=C(c2nc3ccccc3[nH]2)C1=N | 1.4 (inactive) |
| CC(C)(Oc1ccc(Cl)cc1)C(=O)NCc1ccc(S(N)(=O)=O)cc1 | 1.2 (inactive) |
| Cn1c(=O)c2c(nc(N/N=C3\CCCc4ccccc43)n2Cc2ccc(F)cc2)n(C)c1=O | 2.2 (inactive) |
| Cc1cc(NC(=O)CCC(=O)N(Cc2ccco2)C(C(=O)NC2CCCCC2)c2cccs2)no1 (configuration not stated) | 1.1 (inactive) |
| Cc1cc([N+](=O)[O-])nn1CC(=O)Nc1cc(F)ccc1F | 1 (inactive) |
| Cc1nc(Nc2nc(CSc3nc4ccccc4[nH]3)cc(=O)[nH]2)nc2ccccc12 | 2.5 (inactive) |
